The text below walks through data of ChEMBL document CHEMBL1961873, “Compounds: GSK PKIS; Assays: Nanosyn kinase panel” (2012).
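Also: each value is a mean percent inhibition of PHKG1.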

Sequence of Phosphorylase b kinase gamma catalytic chain, skeletal muscle/heart isoform (Homo sapiens) (Q16816 whole entry, looked up, canonical isoform): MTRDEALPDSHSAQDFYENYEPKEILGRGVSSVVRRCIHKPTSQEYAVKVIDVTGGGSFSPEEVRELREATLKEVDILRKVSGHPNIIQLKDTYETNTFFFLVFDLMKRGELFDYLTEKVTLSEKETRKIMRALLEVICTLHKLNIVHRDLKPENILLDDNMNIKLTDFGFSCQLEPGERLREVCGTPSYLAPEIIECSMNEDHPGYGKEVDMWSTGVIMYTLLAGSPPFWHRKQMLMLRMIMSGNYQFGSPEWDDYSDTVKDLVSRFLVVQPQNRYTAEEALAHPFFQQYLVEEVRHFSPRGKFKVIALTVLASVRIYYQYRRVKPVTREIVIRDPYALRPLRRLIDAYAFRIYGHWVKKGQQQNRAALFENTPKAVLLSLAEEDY

The assay concerns the target Phosphorylase b kinase gamma catalytic chain, skeletal muscle/heart isoform (Homo sapiens) (UniProt Q16816). To be noted: at 1 µM.
For the molecule `Cc1ccc(O)cc1Nc1ccnc2ccc(S(C)(=O)=O)cc12`, the inhibition (in general, the change of the read-out against control, counted positive when it falls) came out at 10%.

As for `COc1ccc(-c2nn3ncccc3c2-c2ccnc(Nc3cccc(C(F)(F)F)c3)n2)cc1`, the inhibition was 4.58%.

For the molecule `Cc1nc(-c2ccccc2)n2nc(NCCCN3CCOCC3)ncc12`, the inhibition came to 4.26%.

Regarding `Nc1nccc(C#Cc2cncnc2Nc2ccc(OCc3cccc(F)c3)c(Cl)c2)n1`, the inhibition came out at 27.5%.

For the molecule `C[C@@H](Oc1cc(-n2cnc3ccc(OCC4CCN(C)CC4)cc32)sc1C(N)=O)c1ccccc1C(F)(F)F`, the inhibition stood at 7.24%.

Molecule `N#Cc1c(NC(=O)c2ccccc2F)sc2c1CCCC2` returned an inhibition of 2.36%.

Consider `Nc1nccc(-c2c(-c3ccc(F)cc3)ncn2CCCN2CCOCC2)n1`, for which the inhibition amounted to 5.42%.

For `COc1cccc(-n2ncc3c(N/N=C/c4ccc(C)cc4)ncnc32)c1`, the inhibition amounted to 10%.

`C[C@@H](Oc1cc(-n2cnc3ccc(OC[C@@H](O)CO)cc32)sc1C(N)=O)c1ccccc1Cl` yielded an inhibition of 4.08%.

In turn, `Cc1cc(-c2ccccn2)cc(C)c1/C=C/c1cncc(-c2nn[nH]n2)c1` came in with an inhibition of 7%.

The molecule `Cc1ccc2c(-c3ccnc(Nc4cccc(C(F)(F)F)c4)n3)c(-c3ccccc3)nn2n1` registered an inhibition of 7.08%.

In turn, `CCn1c(-c2nonc2N)nc2ccc(F)cc21` showed an inhibition of 7.3%.

As to `COc1cccc(-n2ncc3c(N/N=C/c4ccc(S(C)(=O)=O)cc4)ncnc32)c1`, the inhibition came out at 2.63%.

Take `Cc1ccc2c(c1)/C(=N/Nc1ccc(S(N)(=O)=O)cc1)C(=O)N2`: the inhibition is 11%.

In turn, `Cc1cc(Cl)cc2c1NC(=O)C2=NNc1ccc(S(N)(=O)=O)cc1` had an inhibition of 6.02%.

In turn, `Nc1ccc(C#Cc2cncnc2Nc2ccc(OCc3cccc(F)c3)c(Cl)c2)cc1` displayed an inhibition of 2.49%.

For `Oc1cccc(-c2nc(-c3ccccc3)[nH]c2-c2ccncc2)c1`, the inhibition turned out to be 3.93%.

The molecule `O=C1Nc2ccc(-c3cccnc3)cc2C1=Cc1cc(Br)c(O)c(Br)c1` returned an inhibition of 9.21%.
